About 7,900 targets were measured; listed, in parts, are those with a hit and a random draw of the rest. About 0.6% of all pairs of compound and target were hits. Values without a mark were called inactive.
How the values were obtained:
Assay in all cases: log2 fold change, soluble protein after heating vs DMSO (PISA); higher = thermal stabilisation; K562 cells, 10 uM, 30 min; active = over 0.2 and 3.5 SD of the protein, either way, in both replicates (recomputed)
erlotinib = compound: C#Cc1cccc(Nc2ncnc3cc(OCCOC)c(OCCOC)cc23)c1 [erlotinib]
In short: (§1)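 Aliquots of K562 cells (2×10^6 cells/mL) treated with 10 μM compound for 30 min were heated for 3 min over 48°C-58°C. After pooling and extraction in PBS with 0.5% NP-40 at 4°C, soluble protein from a 21,000xg, 90 min spin was quantified by TMTpro 16plex LC-MS/MS with channel sums equalised. Thermal stability is expressed against control samples, from duplicates, as a log2 fold change.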

[1] = compound: C/C(=N\NC(=O)C1=CC(=CC=C1)S(=O)(=O)N2CCOCC2)/C3=C(C=CC(=C3)Cl)O
In short: as §1

[2] = compound: C1=CC(=C(C=C1Cl)C2=NC3=NC=CN=C3C(=N2)NC4=CC=NC=C4)F
In short: as §1

[3] = compound: C1=CC(=CC=C1C2=NC3=C(N2)C=C(C=C3)C(=O)N)OC4=CC=C(C=C4)Cl
In short: as §1

[4] = compound: C1=CC2=C(C=CC(=C2)/C=C\3/C(=O)NC(=NCC4=CC=CS4)S3)N=C1
In short: as §1

[5] = compound: C1=CC2=NC=CN=C2C=C1/C=C/3\C(=O)NC(=O)S3
In short: as §1

[6] = compound: C1=CC=C(C=C1)C2=NC(=C(N2)C3=CC=NC=C3)C4=CC(=C(C=C4)Cl)O
In short: as §1

[7] = compound: C1=CC=C2C(=C1)C3=NNC4=CC=CC(=C43)C2=O
In short: as §1

[8] = compound: C1CCN(C1)C(=O)NC2=CC=CC(=C2)NC3=NC=C(C(=N3)NCCC4=CN=CN4)Br
In short: as §1

[9] = compound: C1CN(CCC1(CC2=CC=C(C=C2)Cl)N)C3=NC=NC4=C3C=CN4
In short: as §1

IRAK-1-4 Inhibitor I = compound: C1COCCN1CCN2C3=CC=CC=C3N=C2NC(=O)C4=CC(=CC=C4)[N+](=O)[O-] [IRAK-1-4 Inhibitor I]
In short: as §1

ibrutinib = compound: C=CC(=O)N1CCC[C@@H](n2nc(-c3ccc(Oc4ccccc4)cc3)c3c(N)ncnc32)C1 [ibrutinib]
In short: as §1

[10] = compound: CC(=O)c1cnc2ccc(-c3cc(Cl)c(O)c(Cl)c3)nc2c1N[C@H]1CC[C@H](CN(C)C)CC1
In short: as §1

ralimetinib = compound: CC(C)(C)Cn1c(N)nc2ccc(-c3[nH]c(C(C)(C)C)nc3-c3ccc(F)cc3)nc21 [ralimetinib]
In short: as §1

[11] = compound: CC(C)(O)CC(=O)NCCn1ccc2ncnc(Nc3ccc(Oc4cccc(C(F)(F)F)c4)c(Cl)c3)c21
In short: as §1

[12] = compound: CC(C)C1=C2N=C(C=C(N2N=C1)NCC3=CC=CC=C3)NCCCCCCN
In short: as §1

[13] = compound: CC(C)C[C@@H](C=O)NC(=O)[C@H](CC(C)C)NC(=O)[C@H](CC(C)C)NC(=O)OCc1ccccc1
In short: as §1

pinometostat = compound: CC(C)N(C[C@H]1O[C@@H](n2cnc3c(N)ncnc32)[C@H](O)[C@@H]1O)[C@H]1C[C@@H](CCc2nc3cc(C(C)(C)C)ccc3[nH]2)C1 [pinometostat]
In short: as §1

[14] = compound: CC1=C(C(CC(=O)N1)C2=CC=C(C=C2)C(F)(F)F)C(=O)NC3=C(C=C4C(=C3)C=NN4)F
In short: as §1

[15] = compound: CC1=C(C2=C(C=C1)C(=O)C3=CC=CC=C3N2CCCN)C
In short: as §1

Sequence of UniProt O00471 (O00471 whole entry, looked up): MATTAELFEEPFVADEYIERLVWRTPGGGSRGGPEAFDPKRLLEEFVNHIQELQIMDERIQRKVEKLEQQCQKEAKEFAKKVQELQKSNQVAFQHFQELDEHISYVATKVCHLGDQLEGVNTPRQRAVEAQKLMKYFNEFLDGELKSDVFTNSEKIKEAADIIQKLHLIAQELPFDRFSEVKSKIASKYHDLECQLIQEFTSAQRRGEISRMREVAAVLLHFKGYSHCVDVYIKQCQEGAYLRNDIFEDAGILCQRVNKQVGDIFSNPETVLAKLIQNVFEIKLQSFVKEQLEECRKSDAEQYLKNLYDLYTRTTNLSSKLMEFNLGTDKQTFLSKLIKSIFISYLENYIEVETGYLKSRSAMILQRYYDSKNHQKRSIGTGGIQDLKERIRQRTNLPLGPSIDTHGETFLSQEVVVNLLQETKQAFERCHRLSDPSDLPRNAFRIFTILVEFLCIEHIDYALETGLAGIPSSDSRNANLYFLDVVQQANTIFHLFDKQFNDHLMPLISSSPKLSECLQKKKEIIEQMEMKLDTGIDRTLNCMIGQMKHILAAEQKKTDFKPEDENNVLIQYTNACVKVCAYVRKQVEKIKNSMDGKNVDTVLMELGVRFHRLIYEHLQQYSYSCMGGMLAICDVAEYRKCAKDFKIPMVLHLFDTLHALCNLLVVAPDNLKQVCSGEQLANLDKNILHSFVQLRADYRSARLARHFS
Sequence of UniProt P39880 (P39880 whole entry, looked up): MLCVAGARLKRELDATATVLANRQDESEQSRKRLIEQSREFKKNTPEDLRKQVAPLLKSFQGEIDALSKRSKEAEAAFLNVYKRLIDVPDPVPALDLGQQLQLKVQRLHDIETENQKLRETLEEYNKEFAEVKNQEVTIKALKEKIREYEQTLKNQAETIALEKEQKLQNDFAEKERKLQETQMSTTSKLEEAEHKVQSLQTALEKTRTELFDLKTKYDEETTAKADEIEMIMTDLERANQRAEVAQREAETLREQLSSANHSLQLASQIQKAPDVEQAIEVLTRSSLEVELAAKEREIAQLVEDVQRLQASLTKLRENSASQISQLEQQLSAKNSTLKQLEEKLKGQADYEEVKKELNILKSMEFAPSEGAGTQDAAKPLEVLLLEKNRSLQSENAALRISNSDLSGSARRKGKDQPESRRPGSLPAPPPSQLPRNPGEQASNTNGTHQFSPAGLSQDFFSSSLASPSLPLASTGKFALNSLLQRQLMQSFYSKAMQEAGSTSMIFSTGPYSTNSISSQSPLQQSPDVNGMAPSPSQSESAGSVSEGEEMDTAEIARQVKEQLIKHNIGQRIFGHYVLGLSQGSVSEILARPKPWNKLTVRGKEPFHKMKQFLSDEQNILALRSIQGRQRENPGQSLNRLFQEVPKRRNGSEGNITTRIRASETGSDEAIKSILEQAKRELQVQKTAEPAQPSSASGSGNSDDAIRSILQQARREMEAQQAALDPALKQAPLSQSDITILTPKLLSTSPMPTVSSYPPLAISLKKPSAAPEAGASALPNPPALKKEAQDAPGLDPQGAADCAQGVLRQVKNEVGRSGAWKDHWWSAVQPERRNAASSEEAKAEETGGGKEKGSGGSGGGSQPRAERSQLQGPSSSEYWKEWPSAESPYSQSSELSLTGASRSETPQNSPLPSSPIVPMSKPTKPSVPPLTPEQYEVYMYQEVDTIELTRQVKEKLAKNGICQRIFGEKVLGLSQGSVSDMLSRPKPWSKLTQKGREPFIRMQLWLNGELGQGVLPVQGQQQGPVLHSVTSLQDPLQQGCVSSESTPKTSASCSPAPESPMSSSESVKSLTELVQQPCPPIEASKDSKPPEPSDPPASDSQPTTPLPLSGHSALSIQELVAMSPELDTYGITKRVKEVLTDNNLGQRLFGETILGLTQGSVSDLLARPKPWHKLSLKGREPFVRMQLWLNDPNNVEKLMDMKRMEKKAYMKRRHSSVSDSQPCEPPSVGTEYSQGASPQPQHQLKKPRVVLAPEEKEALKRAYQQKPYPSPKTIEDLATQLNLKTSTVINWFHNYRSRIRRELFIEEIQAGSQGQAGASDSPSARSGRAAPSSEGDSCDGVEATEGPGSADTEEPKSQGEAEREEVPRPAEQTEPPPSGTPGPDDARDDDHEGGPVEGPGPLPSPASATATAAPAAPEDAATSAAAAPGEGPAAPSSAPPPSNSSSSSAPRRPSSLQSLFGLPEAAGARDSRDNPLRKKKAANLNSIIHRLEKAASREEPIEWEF
Sequence of UniProt P18074 (P18074 whole entry, looked up): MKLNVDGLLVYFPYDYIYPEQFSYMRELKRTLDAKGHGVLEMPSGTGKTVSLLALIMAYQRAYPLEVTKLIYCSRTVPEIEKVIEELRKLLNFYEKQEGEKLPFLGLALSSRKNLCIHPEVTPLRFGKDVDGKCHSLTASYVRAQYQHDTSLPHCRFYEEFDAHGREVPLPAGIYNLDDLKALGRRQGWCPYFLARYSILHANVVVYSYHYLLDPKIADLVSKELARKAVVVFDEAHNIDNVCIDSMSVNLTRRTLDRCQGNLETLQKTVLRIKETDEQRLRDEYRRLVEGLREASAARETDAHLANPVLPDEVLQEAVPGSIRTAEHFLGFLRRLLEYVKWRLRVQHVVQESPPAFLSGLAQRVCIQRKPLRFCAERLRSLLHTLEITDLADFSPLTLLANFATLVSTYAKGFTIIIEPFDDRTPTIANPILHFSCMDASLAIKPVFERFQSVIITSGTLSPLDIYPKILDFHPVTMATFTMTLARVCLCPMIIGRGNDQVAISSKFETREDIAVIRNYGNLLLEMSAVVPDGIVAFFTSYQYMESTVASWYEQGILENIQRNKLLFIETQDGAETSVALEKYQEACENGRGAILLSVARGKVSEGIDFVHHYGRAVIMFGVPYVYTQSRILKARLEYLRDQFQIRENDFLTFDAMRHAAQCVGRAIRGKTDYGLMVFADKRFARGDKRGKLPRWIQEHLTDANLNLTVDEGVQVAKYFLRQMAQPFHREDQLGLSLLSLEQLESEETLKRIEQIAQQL
Sequence of UniProt Q9C073 (Q9C073 whole entry, looked up): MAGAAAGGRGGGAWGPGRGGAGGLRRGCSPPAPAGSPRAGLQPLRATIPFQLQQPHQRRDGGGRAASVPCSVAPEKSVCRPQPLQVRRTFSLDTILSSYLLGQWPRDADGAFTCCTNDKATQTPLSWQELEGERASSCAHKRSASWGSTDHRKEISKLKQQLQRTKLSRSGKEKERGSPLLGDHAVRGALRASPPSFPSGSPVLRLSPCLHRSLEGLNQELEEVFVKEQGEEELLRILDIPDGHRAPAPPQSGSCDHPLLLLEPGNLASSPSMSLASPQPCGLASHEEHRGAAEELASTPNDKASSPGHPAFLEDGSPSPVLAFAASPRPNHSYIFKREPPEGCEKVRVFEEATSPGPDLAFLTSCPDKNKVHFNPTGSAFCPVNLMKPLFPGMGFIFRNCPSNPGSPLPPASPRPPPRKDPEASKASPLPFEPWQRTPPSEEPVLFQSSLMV
Sequence of UniProt Q99848 (Q99848 whole entry, looked up): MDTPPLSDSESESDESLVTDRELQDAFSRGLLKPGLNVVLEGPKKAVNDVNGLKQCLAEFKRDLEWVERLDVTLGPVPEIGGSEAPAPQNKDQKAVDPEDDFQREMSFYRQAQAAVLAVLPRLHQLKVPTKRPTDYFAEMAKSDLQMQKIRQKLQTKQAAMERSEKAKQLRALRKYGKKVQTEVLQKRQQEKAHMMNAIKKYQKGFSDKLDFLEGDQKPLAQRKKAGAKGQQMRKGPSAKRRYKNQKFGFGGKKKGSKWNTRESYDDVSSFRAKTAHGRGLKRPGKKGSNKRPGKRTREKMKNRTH
Sequence of UniProt P39656 (P39656 whole entry, looked up): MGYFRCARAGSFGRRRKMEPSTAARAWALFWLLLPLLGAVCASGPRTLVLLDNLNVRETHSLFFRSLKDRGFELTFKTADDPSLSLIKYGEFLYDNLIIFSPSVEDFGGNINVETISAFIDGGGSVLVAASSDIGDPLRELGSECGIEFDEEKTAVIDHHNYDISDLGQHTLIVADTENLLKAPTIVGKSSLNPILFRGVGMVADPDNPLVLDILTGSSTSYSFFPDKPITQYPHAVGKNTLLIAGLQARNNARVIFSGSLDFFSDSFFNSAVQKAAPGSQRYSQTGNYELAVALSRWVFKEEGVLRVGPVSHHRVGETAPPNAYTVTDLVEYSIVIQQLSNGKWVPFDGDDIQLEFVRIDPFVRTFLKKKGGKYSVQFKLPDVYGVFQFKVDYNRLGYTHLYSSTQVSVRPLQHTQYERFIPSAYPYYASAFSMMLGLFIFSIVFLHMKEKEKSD
Sequence of UniProt P35222 (P35222 whole entry, looked up): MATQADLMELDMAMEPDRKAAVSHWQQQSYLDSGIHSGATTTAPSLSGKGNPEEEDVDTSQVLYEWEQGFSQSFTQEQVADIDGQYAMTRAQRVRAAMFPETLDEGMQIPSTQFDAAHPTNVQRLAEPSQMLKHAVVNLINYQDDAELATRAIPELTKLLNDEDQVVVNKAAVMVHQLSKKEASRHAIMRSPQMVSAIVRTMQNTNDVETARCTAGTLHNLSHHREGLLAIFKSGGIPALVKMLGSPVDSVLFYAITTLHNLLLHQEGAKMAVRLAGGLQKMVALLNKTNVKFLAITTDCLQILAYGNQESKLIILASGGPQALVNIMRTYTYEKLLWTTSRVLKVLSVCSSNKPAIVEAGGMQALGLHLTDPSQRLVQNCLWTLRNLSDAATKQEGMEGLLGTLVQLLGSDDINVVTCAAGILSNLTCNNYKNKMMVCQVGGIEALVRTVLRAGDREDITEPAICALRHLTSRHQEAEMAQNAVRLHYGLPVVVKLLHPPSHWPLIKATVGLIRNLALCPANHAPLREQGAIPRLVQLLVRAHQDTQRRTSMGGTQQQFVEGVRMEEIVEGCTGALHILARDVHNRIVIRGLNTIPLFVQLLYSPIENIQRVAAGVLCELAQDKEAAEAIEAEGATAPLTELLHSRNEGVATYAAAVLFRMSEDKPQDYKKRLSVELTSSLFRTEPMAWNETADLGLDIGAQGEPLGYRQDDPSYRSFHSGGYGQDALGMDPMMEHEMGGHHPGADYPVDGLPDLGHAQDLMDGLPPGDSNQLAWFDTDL

Row | Target | log2 fold change (erlotinib) | log2 fold change [1] | log2 fold change [2] | log2 fold change [3] | log2 fold change [4] | log2 fold change [5] | log2 fold change [6] | log2 fold change [7] | log2 fold change [8] | log2 fold change [9] | log2 fold change (IRAK-1-4 Inhibitor I) | log2 fold change (ibrutinib) | log2 fold change [10] | log2 fold change (ralimetinib) | log2 fold change [11] | log2 fold change [12] | log2 fold change [13] | log2 fold change (pinometostat) | log2 fold change [14] | log2 fold change [15]
1 | EXOC5 (UniProt O00471) | 0.054 | 0.092 | -0.002 | -0.044 | 0.01 | 0 | -0.006 | 0.015 | 0.004 | -0.015 | -0.062 | -0.002 | -0.01 | 0.015 | -0.03 | -0.344 (active) | 0.014 | 0.078 | 0 | -0.061
2 | ECPAS (UniProt Q5VYK3) | 0.058 | 0.087 | 0.001 | -0.06 | 0.042 | 0.009 | 0.048 | -0.01 | -0.028 | -0.018 | -0.117 | -0.09 | 0.009 | 0.082 | -0.139 | -0.094 | 0.564 (active) | 0.055 | 0.021 | 0.092
3 | ERCC2 (UniProt P18074) | 0.04 | 0.049 | 0.2 | 0.033 | 0.041 | -0.051 | 0.014 | -0.054 | -0.005 | 0.036 | -0.01 | 0.003 | -0.165 | 0.014 | 0.016 | -0.068 | 0.03 | 0.078 | 0.021 | -0.016
4 | CTNNB1 (UniProt P35222) | -0.035 | 0.062 | -0.033 | 0.025 | 0.092 | 0.108 | 0.036 | -0.01 | -0.002 | -0.032 | -0.028 | -0.116 | 0.263 | -0.045 | -0.056 | -0.007 | 0.081 | -0.021 | -0.057 | 0.003
5 | DDOST (UniProt P39656) | -0.033 | 0.003 | 0.004 | -0.014 | -0.085 | 0.014 | 0.253 (active) | 0.012 | -0.002 | -0.003 | -0.038 | -0.027 | 0.057 | 0.156 | 0.015 | -0.081 | -0.036 | 0.015 | 0.024 | -0.041
6 | EXOC6 (UniProt Q8TAG9) | 0.073 | 0.127 | 0.006 | -0.025 | 0.096 | 0.076 | 0.069 | 0.003 | -0.045 | -0.042 | -0.046 | -0.007 | -0.014 | 0.102 | -0.084 | -0.397 (active) | 0.042 | 0.056 | 0.158 | 0.032
7 | FAM117A (UniProt Q9C073) | 0.127 | 0.054 | -0.056 | 0.053 | -0.279 (active) | -0.101 | -0.041 | -0.129 | -0.143 | -0.121 | -0.004 | 0.001 | -0.833 (active) | -0.125 | -0.068 | -0.102 | 0.126 | -0.003 | 0.042 | 0.011
8 | CUX1 isoform 3 (UniProt P39880) | 0.013 | 0 | 0.034 | -0.015 | -0.008 | 0.11 | -0.074 | 0.01 | -0.003 | 0.092 | 0.019 | -0.033 | -0.032 | -0.065 | -0.047 | 0.008 | 0.116 | -0.018 | 0.015 | 0.153
9 | EBNA1BP2 (UniProt Q99848) | -0.041 | -0.149 | -0.466 | 0.034 | 0.042 | 0.052 | -0.047 | -0.134 | 0.048 | -0.414 | -0.143 | -0.013 | 0.013 | 0.27 | 0.124 | 0.213 | -0.026 | 0.439 | 0.006 | -1.4 (active)
10 | DAG1 (UniProt Q14118) | 0.055 | 0.067 | -0.043 | 0 | -0.038 | -0.037 | -0.154 | -0.06 | -0.009 | 0.035 | -0.019 | -0.024 | -0.029 | -0.076 | 0.003 | 0.169 | 0.008 | 0.04 | -0.008 | 0.067
11 | EDC4 (UniProt Q6P2E9) | -0.045 | 0.1 | -0.058 | 0.017 | -0.177 | -0.069 | -0.035 | -0.151 | -0.023 | -0.041 | -0.041 | -0.001 | -0.387 (active) | 0.019 | 0.007 | -0.181 | 0.022 | 0.05 | -0.016 | -0.032
12 | CTSB (UniProt P07858) | 0.021 | -0.037 | 0.026 | 0.003 | 0.038 | 0.016 | 0.009 | -0.017 | 0.007 | 0.04 | -0.009 | 0.032 | 0.013 | -0.044 | 0.011 | -0.426 (active) | 0.037 | -0.031 | 0.042 | -0.053
